Measured values as given in PubChem BioAssay.
Calls of active or inactive are those of the source. Unless noted, the rule behind the calls is not given here.

Experiments:
[1] = compound effects on lung adenocarcinoma cell viability – A549, calcein-AM fluorescence, 48 h, basal, profiling panel (AID 1162); conditions: higher = more signal; note: test concentration not given here
[2] = compound effects on differentiated 3T3-L1 adipocyte viability – cell-based, 3T3-L1 adipocytes, calcein-AM fluorescence, 48 h, basal, profiling panel (AID 1163); conditions: 3T3-L1 adipocytes viability, higher = more signal; note: test concentration not given here
[3] = compound effects on hepatocellular carcinoma cell viability – HepG2, calcein-AM fluorescence, 48 h, basal, profiling panel (AID 1164); conditions: higher = more signal; note: test concentration not given here
[4] = compound effects on multiple myeloma cell viability – MM1S, calcein-AM fluorescence, 48 h, basal, profiling panel (AID 1165); conditions: higher = more signal; note: test concentration not given here
[5] = calcein-AM signal in unstimulated myeloma cells – cell-based, calcein-AM fluorescence, 48 h, PK04 Diversity Set, profiling panel (AID 1166); conditions: RPMI8226 myeloma viability, higher = more signal;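 note: cells grown under basal conditions without added stimulus; test concentration not given here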
[6] = JC-1 mitochondrial signal, unstimulated HepG2 cells – cell-based, JC-1 fluorescence, 24 h, 100 nL compound, profiling panel (AID 1167); conditions: HepG2 mitochondrial potential, higher = more signal; note: test concentration not given here
[7] = JC-1 mitochondrial signal, unstimulated adipocytes – cell-based, JC-1 fluorescence, 3T3-L1 adipocytes, 24 h, 100 nL compound, profiling panel (AID 1168); conditions: JC-1 mitochondrial fluorescence, higher = more signal, called active from +8 up or from −8 down; note: test concentration not given here
[8] = JC-1 mitochondrial signal, unstimulated myeloma cells – cell-based, JC-1 fluorescence, RPMI8226, 24 h, 100 nL compound, profiling panel (AID 1169); conditions: JC-1 mitochondrial potential fluorescence, higher = more signal; note: test concentration not given here
[9] = JC-1 mitochondrial signal, unstimulated MM1S myeloma – cell-based, JC-1 fluorescence, 24 h, 100 nL compound, profiling panel (AID 1170); conditions: MM1S mitochondrial potential, higher = more signal; note: test concentration not given here
[10] = resazurin metabolic signal in A549 cells – cell-based, resazurin fluorescence, 24 h, PK04 Diversity Set, profiling panel (AID 1171); conditions: A549 viability, higher = more signal, called active from +8 up or from −8 down; note: test concentration not given here
[11] = resazurin metabolic signal in HepG2 cells – cell-based, resazurin fluorescence, 24 h, PK04 Diversity Set, profiling panel (AID 1172); conditions: HepG2 viability, higher = more signal; note: test concentration not given here
[12] = budding yeast growth changes without added modifier – OD600, strain BY4716, 24 h, basal condition, primary screen (AID 1173); conditions: S. cerevisiae BY4716 growth, OD600, 24 h; higher = more signal, called active from +8 up or from −8 down
[13] = viability profiling in MM1S myeloma cells – cell-based, resazurin fluorescence, basal, 24 h, PK04 Diversity Set, profiling panel (AID 1174); conditions: higher = more signal, called active from +8 up or from −8 down; note: test concentration not given here
[14] = molecular target: Dihydroorotate dehydrogenase (quinone), mitochondrial (Plasmodium falciparum (isolate 3D7)) (UniProt Q08210); assay: inhibition of P. falciparum DHODH – biochemical, C-terminal His tag, absorbance 600 nm, primary screen (AID 1175); conditions: PfDHODH enzyme, DCIP absorbance 600 nm; higher = more signal, called active from +8 up or from −8 down;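 note: recombinant parasite enzyme with a five histidine tag at its C terminus; test concentration not given here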
[15] = inhibition of PAO1 biofilm formation – strain PAO1, LB-PBS medium, absorbance 600 nm, primary screen (AID 1176); note: test concentration not given here; conditions: P. aeruginosa PAO1 growth/biofilm, A600, 12 h; higher = more signal
[16] = growth modulation of vineyard yeast isolate – strain RM11-1a, OD600, basal, 24 h, primary screen (AID 1177);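 note: cultures grown under basal conditions with no added stressor; test concentration not given here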; conditions: S. cerevisiae RM11-1a growth, OD600, 24 h; higher = more signal, called active from +8 up or from −8 down
[17] = growth of efflux-deficient E. coli DRC39 – strain DRC39, OD650, 24 h, E. coli filamentation inducers, primary screen (AID 1178);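 note: growth measured as culture turbidity by optical density at 650 nm; test concentration not given here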; conditions: E. coli DRC39 acrAB, higher = more signal, called active from +8 up or from −8 down
[18] = growth of efflux-deficient E. coli DRC39 – strain DRC39, OD650, 48 h, E. coli filamentation inducers, primary screen (AID 1179);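 note: screen aims at cell division blockers that make cells filament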; conditions: E. coli DRC39 delta-acrAB growth, higher = more signal, called active from +8 up or from −8 down
[19] = viability profiling in RPMI8226 myeloma cells – cell-based, resazurin fluorescence, basal, 24 h, PK04 Diversity Set, profiling panel (AID 1180); conditions: higher = more signal;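 note: RPMI8826 multiple myeloma cell line at 5000 cells per well; test concentration not given here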
[20] = molecular target: E3 ubiquitin-protein ligase XIAP (Homo sapiens) (UniProt P98170); assay: small molecules binding XIAP protein – biophysical, small-molecule microarray, fluorescence 635 nm, primary screen (AID 1181); conditions: higher = more signal;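 note: score merges 667 nm emission and signal to noise over triplicate slides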
Sequence of E3 ubiquitin-protein ligase XIAP (Homo sapiens) (P98170 whole entry, looked up): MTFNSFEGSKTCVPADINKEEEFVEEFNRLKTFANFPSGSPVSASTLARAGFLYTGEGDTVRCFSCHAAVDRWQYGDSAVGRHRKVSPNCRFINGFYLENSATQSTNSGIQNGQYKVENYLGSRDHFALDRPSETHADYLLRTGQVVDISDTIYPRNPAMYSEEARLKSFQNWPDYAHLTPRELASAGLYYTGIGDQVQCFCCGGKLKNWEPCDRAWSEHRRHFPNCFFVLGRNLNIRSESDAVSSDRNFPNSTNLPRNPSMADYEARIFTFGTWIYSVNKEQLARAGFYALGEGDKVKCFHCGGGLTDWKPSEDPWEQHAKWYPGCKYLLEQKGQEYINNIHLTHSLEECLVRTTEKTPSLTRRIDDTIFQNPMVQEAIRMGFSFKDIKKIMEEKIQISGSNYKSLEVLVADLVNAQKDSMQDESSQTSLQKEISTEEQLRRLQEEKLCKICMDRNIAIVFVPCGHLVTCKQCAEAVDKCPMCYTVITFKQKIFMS

Sequence of Dihydroorotate dehydrogenase (quinone), mitochondrial (Plasmodium falciparum (isolate 3D7)) (Q08210 whole entry, looked up): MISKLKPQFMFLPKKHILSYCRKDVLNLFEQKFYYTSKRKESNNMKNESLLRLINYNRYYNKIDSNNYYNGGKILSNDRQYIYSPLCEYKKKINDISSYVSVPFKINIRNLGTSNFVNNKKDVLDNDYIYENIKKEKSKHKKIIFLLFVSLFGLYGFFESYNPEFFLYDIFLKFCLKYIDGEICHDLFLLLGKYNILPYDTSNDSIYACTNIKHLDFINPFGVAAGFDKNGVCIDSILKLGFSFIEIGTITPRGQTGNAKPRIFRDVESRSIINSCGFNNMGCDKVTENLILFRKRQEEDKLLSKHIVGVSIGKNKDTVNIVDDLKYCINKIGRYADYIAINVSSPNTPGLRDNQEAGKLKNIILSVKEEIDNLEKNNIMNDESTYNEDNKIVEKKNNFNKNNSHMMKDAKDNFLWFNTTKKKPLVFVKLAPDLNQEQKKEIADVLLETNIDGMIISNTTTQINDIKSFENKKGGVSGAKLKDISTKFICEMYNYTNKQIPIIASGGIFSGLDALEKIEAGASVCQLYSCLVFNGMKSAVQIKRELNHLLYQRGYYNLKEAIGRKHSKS

Structure (SMILES)	z-score [1]	z-score [2]	z-score [3]	z-score [4]	z-score [5]	z-score [6]	z-score [7]	z-score [8]	z-score [9]	z-score [10]	z-score [11]	z-score [12]	z-score [13]	composite z-score [14]	z-score [15]	z-score [16]	z-score [17]	z-score [18]	z-score [19]	composite z-score [20]
C=CC[C@]1(C(=O)N(C)C)COC(c2ccc(OCCCO)cc2)=N1	0.345	0.911	-0.8	-0.424	0.304	-1.26	-0.133 (inactive)	-0.676	1.23	-0.497 (inactive)	0.0446	-2.54 (inactive)	0.41 (inactive)	-0.261 (inactive)	1.21 (inactive)	0.919 (inactive)	0.386 (inactive)	-2.8 (inactive)	0.764	0.202
COc1cccc(OC)c1C(=O)O[C@H]1[C@@H]2OC(=O)[C@H](Cc3cccc(Br)c3)C/C=C/C[C@@H](Cc3cccc(Br)c3)C(=O)O[C@H]2[C@@H](OC)O[C@@H]1CO	-0.144	0.0726	-0.215	-2.6	-3.88	-3.42	-0.819 (inactive)	-0.735	-0.211	-0.952 (inactive)	-0.946	-0.696 (inactive)	-1.11 (inactive)	-0.491 (inactive)	0.277 (inactive)	0.788 (inactive)	-0.0368 (inactive)	0.165 (inactive)	-1.38	0.182
CN(C)C(=O)[C@]1(Cc2ccccc2)N=C(c2ccc(OCCCO)cc2)O[C@@H]1c1ccccc1	-0.092	-0.577	0.846	-0.864	-1	0.0944	0.193 (inactive)	-1.11	-0.192	0.747 (inactive)	0.0784	-1.32 (inactive)	0.324 (inactive)	0.179 (inactive)	-0.304 (inactive)	0.597 (inactive)	-0.809 (inactive)	-0.591 (inactive)	-0.247	0.125
CC(C)C[C@@H]1NC(=O)[C@H]2C[C@@H](C(=O)NCCCCCNC(=O)CS)[C@@H](c3ccc(O)cc3)N2C1=O	-0.286	0.709	-0.724	-1.04	-1.36	-0.686	-0.372 (inactive)	-0.113	-0.611	-0.858 (inactive)	-2.15	0.131 (inactive)	-0.297 (inactive)	0.204 (inactive)	0.767 (inactive)	0.665 (inactive)	-0.117 (inactive)	-0.942 (inactive)	-0.57	-0.0577
NCCCC[C@@H]1NC(=O)[C@H]2C[C@@H](C(=O)O)[C@@H](c3cccc(OCCO)c3)N2C1=O	-0.917	-0.61	0.274	-1.81	0.0324	-2.23	0.0425 (inactive)	-0.392	-0.658	0.506 (inactive)	-0.578	-0.0349 (inactive)	0.152 (inactive)	-6.64 (inactive)	0.628 (inactive)	1.08 (inactive)	0.191 (inactive)	-0.28 (inactive)	-0.438	0.201
CC(C)C[C@@H]1NC(=O)[C@@]23C(=O)N[C@@H](Cc4ccccc4)C2[C@H](C)[C@@]2(C)O[C@H]2C3/C=C/C/C=C\CNC(=O)[C@@H](CC(C)C)NC1=O (stereo not given in full)	0.939	0.703	-0.293	-0.549	-0.361	-0.046	-0.618 (inactive)	-0.955	1.28	1.31 (inactive)	0.175	-1.08 (inactive)	-0.102 (inactive)	-0.0599 (inactive)	0.0937 (inactive)	-0.664 (inactive)	0.495 (inactive)	-0.323 (inactive)	0.292	-0.0752
COc1ccccc1CN1C(=O)c2ccccc2[C@](Cc2ccccc2I)(C(=O)NCCCN(C)C)[C@@H]1c1ccc(CO)cc1	-4.38	-0.247	-5.12	-3.81	-4.39	-3.01	1.29 (inactive)	-1.03	-2.23	-7.15 (inactive)	-6.49	-10.3 (active)	-9.07 (active)	-0.572 (inactive)	1.57 (inactive)	-0.133 (inactive)	-1.17 (inactive)	-2.71 (inactive)	-6.58	-0.175
C=CCC(OC(C)=O)[C@@H]1[C@@H](N(Cc2cccc3ccccc23)C(=O)c2ccc(-c3ccccc3)cc2)c2cc(OCCCO)ccc2N1C(=O)c1ccc2ccccc2n1 (stereo not given in full)	-0.421	0.587	0.589	-0.848	-0.842	1.08	-0.12 (inactive)	0.61	-0.0192	0.701 (inactive)	-0.0049	0.493 (inactive)	0.623 (inactive)	-0.318 (inactive)	0.35 (inactive)	-0.634 (inactive)	-0.267 (inactive)	-0.174 (inactive)	0.485	-0.0102
